# Source: PubChem
# Only some compounds are listed: those with a hit (about 2.7% of all), similar ones and a draw of the others.
# F508del corr: CFTR F508del correction in bronchial cells | 0.36% of 350,000 active | CFBE cells, YFP halide quenching; stimulated with forskolin plus potentiator P3; % fluorescence drop versus neutral controls | activity (quench increase), % at 7.58 µM;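 active means mean added fluorescence quench of at least 8% versus neutral control, with both replicates also reaching 8%; inconclusive means only one of the mean or replicate conditions met; inactive means mean below 8% and not both replicates reaching 8%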;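 further: cells transiently co-express mutant CFTR-F508del with the halide-sensitive YFP; corrector assay measuring rescue of mutant channel to the surface after 24 h compound exposure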
# GSIS activator: primary screen for activators of insulin secretion dependent on glucose, INS-1E cells, GLuc reporter luminescence; activation, % at 16.6 µM; 0.61% of 370,000 active; INS-1E GLuc reporter insulin secretion, 2-3 h;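 active means lowest replicate activation of at least 40%, so every replicate reaches that level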;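 further: 0% = median of neutral control wells and 100% = median of IBMX positive control wells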
# EWS-Fli block: blocks EWS/Fli oncoprotein-driven transcription; A673 NR0B1-luciferase reporter, viability-normalised; inhibition, % at 12.6 µM; 0.67% of 350,000 active; AID 651661;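 active means mean inhibition of at least 50% after viability correction, with every replicate also passing that limit; inconclusive means mean reaches 50% but only one of two replicates passes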;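 further: firefly luciferase signal divided by Alamar Blue viability fluorescence both relative to DMSO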
# HIV Env fusion: HIV envelope-mediated fusion inhibition; HeLa-JRFL Env/CEM21 cell fusion, luciferase; inhibition, % at 12.3 µM; 1.1% of 360,000 active;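 active means mean replicate inhibition score of at least 50 and every replicate individually at or above 50; inconclusive means only one of the two criteria met; inactive means mean below 50 and not all replicates reaching 50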;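 further: 0% = plate neutral controls and 100% = maraviroc near 300 nM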
# PGC1a acetyl inh: modulators of PGC1a acetylation; 0.17% of 350,000 active; inhibition, % at 15.6 µM; U2OS PGC1a acetylation, AlphaScreen anti-acetyl-lysine; with virally co-expressed GCN5 acetyltransferase;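 active means every replicate shows inhibition of at least 40%; inconclusive means mean inhibition at least 40% but some replicate below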;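 further: 0% = neutral control wells and 100% = positive control wells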
# PAX8 reporter: inhibitors of PAX8 transcriptional activity in RMG-I cells; RMG-I TPO-luciferase reporter, SteadyGlo, 24 h; inhibition, % at 12.6 µM; 1.2% of 360,000 active;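 active means mean replicate inhibition at least 60% with every replicate also reaching 60%; inconclusive means only one of the two criteria is met; inactive means mean below 60% and not all replicates reaching 60%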;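 further: luciferase light reporting Pax8 driven TPO promoter activity; plate controls were median of neutral control wells for no effect and mitoxantrone controls for full effect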
# * = called active by the depositor; ? = inconclusive; . = no result shown; [ ] = remark or other dose.
SMILES,F508del corr,GSIS activator,EWS-Fli block,HIV Env fusion,PGC1a acetyl inh,PAX8 reporter
O=C(CCl)N(C/C=C/c1ccccc1)c1ccc2c(c1)OCCO2,-3.7,2.9,44.6,-21.6,.,84.2*
C[C@@H]1CN([C@H](C)CO)C(=O)c2cc(NC(=O)c3ccccc3)ccc2O[C@@H](C)CCCCO[C@@H]1CN(C)S(=O)(=O)c1ccc(Cl)cc1,-3.8,7.8,9.7,18.1[16.7 µM],6.3,-5.2
Clc1cccc(-c2ccc3ncnc(NCc4cccs4)c3c2)c1,-2.5,.,13.0,-6.5,2.7,3.2
C[C@@H]1CN([C@H](C)CO)S(=O)(=O)c2ccc(-c3ccc(C#N)cc3)cc2O[C@@H]1CN(C)Cc1ccccn1,-0.6,0.4,5.4,8.4[16.7 µM],7.1,50.8
C[C@H](CO)N1C[C@H](C)[C@@H](CN(C)Cc2ccc(C(F)(F)F)cc2)OCCCC[C@H](C)Oc2ccc(NC(=O)Nc3ccc4c(c3)OCO4)cc2C1=O,1.2,-11.6,18.2,70.9*[16.7 µM],-5.8,59.8
Cc1ccc(S(=O)(=O)Nc2ccc3c(c2)C(=O)N([C@H](C)CO)C[C@@H](C)[C@@H](CN(C)S(=O)(=O)c2ccc(F)cc2)OCCCC[C@H](C)O3)cc1,1.6,-0.9,1.0,-28.2[16.7 µM],-9.6,1.6
C[C@H]1CN([C@@H](C)CO)S(=O)(=O)c2ccc(-c3cccc(F)c3)cc2O[C@H]1CN(C)S(=O)(=O)c1ccccc1,1.1,-28.7,6.3,90.5*[16.7 µM],-29.5,.
O=C(C[C@@H]1C[C@@H]2c3cc(NC(=O)Nc4ccccc4)ccc3O[C@@H]2[C@@H](CO)O1)NCc1cccc(F)c1,2.6,0.9,1.7,12.6[16.7 µM],-18.5,7.8
COCC(=O)Nc1ccc2c(c1)OC[C@H](C)N(CCc1ccccc1)C[C@H](C)[C@@H](OC)CN(C)C2=O,.,-3.9,.,.,.,.
CN(C)c1ccc(NC(=S)c2ccccn2)cc1,-2.5,-17.6,86.2*,26.8,6.5,?
Cc1c(Br)c([N+](=O)[O-])nn1CC(=O)Nc1sc2c(c1C(=O)OC(C)C)CCCC2,.,46.0*,.,-30.2,5.3,21.2
O=C(NC1CCC1)[C@@H]1[C@@H](CO)[C@@H]2Cn3c(ccc(-c4ccncc4)c3=O)[C@H]1N2Cc1cocn1,0.8,4.0,-1.6,.,1.8,-11.5
C[C@@H]1CCCCO[C@H](CN(C)C(=O)Nc2ccc(F)cc2)[C@@H](C)CN([C@@H](C)CO)C(=O)c2cc(NC(=O)c3ccncc3)ccc2O1,0.6,17.4,4.2,-28.2[16.7 µM],2.4,1.9
CNC[C@H]1Oc2ccc(NC(=O)Nc3ccc4c(c3)OCO4)cc2CC(=O)N([C@@H](C)CO)C[C@@H]1C,-0.6,4.7,-4.0,-2.6[16.7 µM],-0.7,-7.7
C[C@@H]1CN([C@@H](C)CO)C(=O)c2cc(NS(=O)(=O)c3ccc(Cl)cc3)ccc2O[C@@H](C)CCCCO[C@@H]1CN(C)C(=O)c1ccccc1,-1.0,-11.5,-3.4,-19.6[16.7 µM],-7.0,-24.0
CN(C)c1ccc(Sc2ccc3nc(N)nc(N)c3c2)cc1,5.6,16.5,2.2,27.9,45.8*,52.8
Cc1ccc(Nc2nc(N)nc(CCl)n2)cc1,-32.0,-1.6,71.1*,-25.8,4.8,105.2*
COc1ccc(OC)c(Nc2c3c(nc4ccccc24)CCC3)c1,6.0,18.0,57.2*,-150.8,-3.2,35.1
C[C@H]1CCCCO[C@@H](CN(C)Cc2ccc(C(F)(F)F)cc2)[C@@H](C)CN([C@@H](C)CO)C(=O)c2cc(NC(=O)Nc3ccc4c(c3)OCO4)ccc2O1,4.6,1.2,-14.4,85.6*[16.7 µM],-3.0,80.0*
COCCN(C[C@H]1[C@H](c2ccccc2)[C@@H](CO)N1C(=O)C1CCC1)C(C)=O,-3.1,6.4,-0.6,.,10.2,4.6
COc1ccc(C(=O)COC(=O)CSCc2c(C)noc2C)cc1OC,-4.0,55.4*,-4.0,.,4.8,.
C[C@@H]1CN([C@@H](C)CO)C(=O)c2cccc(NS(=O)(=O)c3ccc(F)cc3)c2O[C@@H]1CN(C)Cc1ccc(C(F)(F)F)cc1,-6.3,-11.1,10.3,57.8*[16.7 µM],-17.3,36.5
Cc1ccccc1OCCCN1CCC(C(O)(c2ccccc2)c2ccccc2)CC1,4.7,.,9.7,8.2,.,-10.0
CC(C)N1C(=O)c2ccccc2NC(=O)C1C(=O)NCc1ccccc1 (stereo unspecified),-0.6,-7.2,0.2,59.5*,.,-12.9
COc1ccccc1-c1cn(CC[C@H]2CC[C@@H](NC(=O)c3cnccn3)[C@H](CO)O2)nn1,-0.7,7.3,.,.,1.8,.
SMILES,F508del corr,GSIS activator,EWS-Fli block,HIV Env fusion,PGC1a acetyl inh,PAX8 reporter
N#Cc1nc(N2CCOCC2)nc(N2CCOCC2)n1,.,56.9*,.,.,8.7,.
Brc1ccc2nc(-c3ccc(CN4CCC(c5nc6ccccc6[nH]5)CC4)cc3)c(-c3ccccc3)nc2c1,-2.8,-9.2,17.0,21.9,.,100.6*
O=C(c1cccc(Cl)c1)N1CCN(C(=O)c2ccccc2F)CC1,.,.,.,.,13.6,.
Cc1ccc(-n2nc3c(c2NC(=O)C2CC2)CS(=O)(=O)C3)cc1,-4.0,56.5*,-6.6,-10.9,3.8,-10.3
Fc1ccc(CSc2ncnc3scc(-c4ccccc4)c23)cc1,.,.,-4.3,20.0,.,21.7
COc1cc(OC)cc(C(=O)c2c(C)c(C#N)c3ccccn23)c1,16.9*,7.6,58.3*,-61.3,.,10.4
CCCCC(=O)NC(c1ccccc1)c1ccc2cccnc2c1O (stereo unspecified),3.6,9.5,35.5,-39.9,27.6,87.3*
CC1CN(S(=O)(=O)c2cc(C(=O)NC(C)c3cccnc3)ccc2Cl)CC(C)O1 (stereo unspecified),1.7,43.3*,5.7,8.3,-4.2,-0.7
c1coc(CNc2c3c(nc4ccccc24)CCC3)c1,.,.,.,75.2*,1.5,.
CCN(CC)CCn1c(=N)n(CCO)c2ccccc21,.,.,.,.,0.3,.
C[C@@H](NC(=O)[C@H]1[C@H](CO)[C@H]2Cn3c(cccc3=O)[C@H]2N1CC1CC1)c1ccccc1,-0.9,4.1,3.1,.,.,.
CCCC(=O)Nc1ccc2c(c1)C(=O)N(C)[C@H]1CC[C@H](CC(=O)Nc3cccc(F)c3)O[C@@H]1CO2,0.2,-0.7,5.1,.,-2.4,.
C[C@H](CO)N1C[C@H](C)[C@H](CN(C)S(=O)(=O)c2ccccc2)Oc2ccc(NC(=O)Nc3ccc(C(F)(F)F)cc3)cc2C1=O,2.1,-8.2,0.8,15.3[16.7 µM],12.5,.
COc1cccc2sc3ccc(C#CC4(O)CCCCC4)cc3c(=O)c12,5.4,-18.5,-167.1,-257.9,-2.8,-186.4
Cc1ccc(S(=O)(=O)Nc2cc(C)cc(CCNC=O)c2C)cc1,9.6*,5.7,12.9,14.4,.,12.1
CCc1cc(-c2cnnn2CCc2c[nH]c3ccccc23)ccc1-c1cn(CC(C)C)nn1,1.3,-43.5,-7.7,5.3,.,15.3
O=C(C[C@H]1CC[C@@H](NS(=O)(=O)c2ccccc2)[C@@H](CO)O1)N1CCc2ccccc2C1,1.2,2.4,3.5,11.5[16.7 µM],4.9,6.5
CN1CCN(C(=O)C[C@H]2CC[C@H]3[C@@H](COC[C@H](O)CN3Cc3ccc4c(c3)OCO4)O2)CC1,-1.4,2.7,1.2,.,0.9,-3.0
O=C(c1ccccc1F)N1CCCC(N2CCN(Cc3ccc4c(c3)OCO4)CC2)C1 (stereo unspecified),-0.1,47.1*,0.4,-5.1,10.9,9.0
